# Experimental data reported in ChEMBL document CHEMBL1961873, “Compounds: GSK PKIS; Assays: Nanosyn kinase panel” (2012).
# How the values were obtained:
# [1] = target: Calcium/calmodulin-dependent protein kinase type II subunit alpha (Homo sapiens) (UniProt Q9UQM7); details: at 1 µM;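 further: reported value is a mean percent inhibition of CAMK2A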
# [2] = target: Calcium/calmodulin-dependent protein kinase type II subunit delta (Homo sapiens) (UniProt Q13557); details: at 0.1 µM
# [3] = target: Calcium/calmodulin-dependent protein kinase type II subunit delta (Homo sapiens) (UniProt Q13557); details: at 1 µM
# [4] = target: T1, Calcium/calmodulin-dependent protein kinase type IV (Homo sapiens) (UniProt Q16566); details: at 0.1 µM
# T1 sequence (whole entry): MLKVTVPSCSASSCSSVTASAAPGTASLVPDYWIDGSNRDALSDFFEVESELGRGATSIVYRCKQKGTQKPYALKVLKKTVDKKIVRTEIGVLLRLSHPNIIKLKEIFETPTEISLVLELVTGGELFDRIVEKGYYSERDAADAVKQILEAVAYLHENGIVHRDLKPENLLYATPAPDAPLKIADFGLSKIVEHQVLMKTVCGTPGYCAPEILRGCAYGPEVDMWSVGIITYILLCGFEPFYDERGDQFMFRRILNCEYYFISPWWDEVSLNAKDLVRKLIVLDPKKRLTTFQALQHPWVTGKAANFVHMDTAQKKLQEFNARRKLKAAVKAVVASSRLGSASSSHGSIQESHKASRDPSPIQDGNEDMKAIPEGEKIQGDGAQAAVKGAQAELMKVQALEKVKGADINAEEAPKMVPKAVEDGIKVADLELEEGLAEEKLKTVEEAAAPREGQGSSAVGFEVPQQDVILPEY
# [5] = target: T1, Calcium/calmodulin-dependent protein kinase type IV (Homo sapiens); details: at 1 µM
# [6] = target: T2, Serine/threonine-protein kinase Chk1 (Homo sapiens) (UniProt O14757); details: at 0.1 µM
# T2 sequence (whole entry): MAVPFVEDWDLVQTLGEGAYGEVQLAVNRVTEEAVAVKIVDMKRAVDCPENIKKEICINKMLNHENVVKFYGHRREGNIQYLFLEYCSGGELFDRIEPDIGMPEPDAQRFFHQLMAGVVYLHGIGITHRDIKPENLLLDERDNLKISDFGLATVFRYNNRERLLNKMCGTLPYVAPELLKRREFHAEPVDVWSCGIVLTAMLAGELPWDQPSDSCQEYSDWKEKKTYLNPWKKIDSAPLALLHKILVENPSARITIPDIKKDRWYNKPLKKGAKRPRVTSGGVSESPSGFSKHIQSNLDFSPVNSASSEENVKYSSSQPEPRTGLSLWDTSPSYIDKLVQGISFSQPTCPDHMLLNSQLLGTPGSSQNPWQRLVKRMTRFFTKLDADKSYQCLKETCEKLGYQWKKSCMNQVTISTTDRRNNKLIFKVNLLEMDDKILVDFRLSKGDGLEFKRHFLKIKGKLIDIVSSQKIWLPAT
# [7] = target: T2, Serine/threonine-protein kinase Chk1 (Homo sapiens); details: at 1 µM
# [8] = target: Serine/threonine-protein kinase Chk2 (Homo sapiens) (UniProt O96017); details: at 0.1 µM
# [9] = target: Serine/threonine-protein kinase Chk2 (Homo sapiens) (UniProt O96017); details: at 1 µM
# [10] = target: Death-associated protein kinase 1 (Homo sapiens) (UniProt P53355); details: at 0.1 µM
# [11] = target: Death-associated protein kinase 1 (Homo sapiens) (UniProt P53355); details: at 1 µM
# [12] = target: T3, Serine/threonine-protein kinase DCLK2 (Homo sapiens) (UniProt Q8N568); details: at 0.1 µM
# T3 sequence (whole entry): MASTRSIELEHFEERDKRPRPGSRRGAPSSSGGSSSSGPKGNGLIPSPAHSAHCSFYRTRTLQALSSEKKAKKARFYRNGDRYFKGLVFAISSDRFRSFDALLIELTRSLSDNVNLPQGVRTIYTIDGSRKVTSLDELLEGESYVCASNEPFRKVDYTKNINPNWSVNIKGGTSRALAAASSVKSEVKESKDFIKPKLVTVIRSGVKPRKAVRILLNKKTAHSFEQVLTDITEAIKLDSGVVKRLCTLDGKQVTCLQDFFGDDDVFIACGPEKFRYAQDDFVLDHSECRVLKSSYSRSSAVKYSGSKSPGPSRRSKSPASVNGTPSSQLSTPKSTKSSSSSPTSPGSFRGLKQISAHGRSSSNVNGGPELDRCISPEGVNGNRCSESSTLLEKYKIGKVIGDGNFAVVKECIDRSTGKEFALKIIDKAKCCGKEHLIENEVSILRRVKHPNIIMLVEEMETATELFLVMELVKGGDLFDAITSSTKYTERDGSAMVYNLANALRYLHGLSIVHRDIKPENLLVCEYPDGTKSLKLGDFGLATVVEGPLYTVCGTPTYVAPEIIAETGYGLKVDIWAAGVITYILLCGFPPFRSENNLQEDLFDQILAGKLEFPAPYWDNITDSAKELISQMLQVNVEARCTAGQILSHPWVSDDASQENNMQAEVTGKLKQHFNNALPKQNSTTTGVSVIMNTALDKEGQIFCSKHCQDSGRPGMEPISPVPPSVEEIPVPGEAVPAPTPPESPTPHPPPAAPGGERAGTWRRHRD
# [13] = target: T3, Serine/threonine-protein kinase DCLK2 (Homo sapiens); details: at 1 µM
# [14] = target: MAP kinase-activated protein kinase 2 (Homo sapiens) (UniProt P49137); details: at 0.1 µM
# [15] = target: MAP kinase-activated protein kinase 2 (Homo sapiens) (UniProt P49137); details: at 1 µM
# [16] = target: MAP kinase-activated protein kinase 3 (Homo sapiens) (UniProt Q16644); details: at 0.1 µM
# [17] = target: MAP kinase-activated protein kinase 3 (Homo sapiens) (UniProt Q16644); details: at 1 µM
# [18] = target: Serine/threonine-protein kinase MARK1 (Homo sapiens) (UniProt Q9P0L2); details: at 0.1 µM
# [19] = target: Serine/threonine-protein kinase MARK1 (Homo sapiens) (UniProt Q9P0L2); details: at 1 µM
# [20] = target: MAP/microtubule affinity-regulating kinase 3 (Homo sapiens) (UniProt P27448); details: at 0.1 µM;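 further: mean percent inhibition of MARK3 kinase activity, measured within the GSK PKIS screening panel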
# Sequence of MAP/microtubule affinity-regulating kinase 3 (Homo sapiens) (P27448 whole entry, looked up): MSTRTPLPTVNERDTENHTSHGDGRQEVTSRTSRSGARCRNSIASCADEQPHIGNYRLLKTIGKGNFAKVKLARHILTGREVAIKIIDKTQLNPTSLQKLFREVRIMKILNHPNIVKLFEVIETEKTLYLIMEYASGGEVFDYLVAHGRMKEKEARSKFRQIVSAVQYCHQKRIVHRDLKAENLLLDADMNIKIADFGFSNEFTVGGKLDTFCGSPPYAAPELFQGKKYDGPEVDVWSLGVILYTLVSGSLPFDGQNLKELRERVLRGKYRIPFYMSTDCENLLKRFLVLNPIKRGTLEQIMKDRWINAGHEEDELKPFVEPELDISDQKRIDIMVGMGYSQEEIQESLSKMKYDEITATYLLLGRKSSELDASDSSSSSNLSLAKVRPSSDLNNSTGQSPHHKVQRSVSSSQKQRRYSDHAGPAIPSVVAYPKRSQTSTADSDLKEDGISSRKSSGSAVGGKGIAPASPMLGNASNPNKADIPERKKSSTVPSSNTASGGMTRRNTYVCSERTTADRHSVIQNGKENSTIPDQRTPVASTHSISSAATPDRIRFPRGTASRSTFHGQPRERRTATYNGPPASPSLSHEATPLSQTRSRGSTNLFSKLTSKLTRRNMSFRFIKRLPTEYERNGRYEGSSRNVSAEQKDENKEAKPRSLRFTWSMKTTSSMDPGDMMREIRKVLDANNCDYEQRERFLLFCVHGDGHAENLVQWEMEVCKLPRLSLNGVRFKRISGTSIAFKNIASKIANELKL
# Sequence of MAP kinase-activated protein kinase 3 (Homo sapiens) (Q16644 whole entry, looked up): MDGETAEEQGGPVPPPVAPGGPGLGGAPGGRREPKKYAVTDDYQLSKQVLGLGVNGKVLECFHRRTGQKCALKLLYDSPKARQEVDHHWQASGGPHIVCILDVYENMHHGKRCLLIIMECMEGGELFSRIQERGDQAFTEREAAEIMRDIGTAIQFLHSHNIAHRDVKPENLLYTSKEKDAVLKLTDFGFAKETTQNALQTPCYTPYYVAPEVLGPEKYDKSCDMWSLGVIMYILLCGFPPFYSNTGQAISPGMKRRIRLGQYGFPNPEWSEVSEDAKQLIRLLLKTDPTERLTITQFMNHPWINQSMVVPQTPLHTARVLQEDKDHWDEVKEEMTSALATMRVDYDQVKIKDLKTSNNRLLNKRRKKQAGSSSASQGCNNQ
# Sequence of Serine/threonine-protein kinase MARK1 (Homo sapiens) (Q9P0L2 whole entry, looked up): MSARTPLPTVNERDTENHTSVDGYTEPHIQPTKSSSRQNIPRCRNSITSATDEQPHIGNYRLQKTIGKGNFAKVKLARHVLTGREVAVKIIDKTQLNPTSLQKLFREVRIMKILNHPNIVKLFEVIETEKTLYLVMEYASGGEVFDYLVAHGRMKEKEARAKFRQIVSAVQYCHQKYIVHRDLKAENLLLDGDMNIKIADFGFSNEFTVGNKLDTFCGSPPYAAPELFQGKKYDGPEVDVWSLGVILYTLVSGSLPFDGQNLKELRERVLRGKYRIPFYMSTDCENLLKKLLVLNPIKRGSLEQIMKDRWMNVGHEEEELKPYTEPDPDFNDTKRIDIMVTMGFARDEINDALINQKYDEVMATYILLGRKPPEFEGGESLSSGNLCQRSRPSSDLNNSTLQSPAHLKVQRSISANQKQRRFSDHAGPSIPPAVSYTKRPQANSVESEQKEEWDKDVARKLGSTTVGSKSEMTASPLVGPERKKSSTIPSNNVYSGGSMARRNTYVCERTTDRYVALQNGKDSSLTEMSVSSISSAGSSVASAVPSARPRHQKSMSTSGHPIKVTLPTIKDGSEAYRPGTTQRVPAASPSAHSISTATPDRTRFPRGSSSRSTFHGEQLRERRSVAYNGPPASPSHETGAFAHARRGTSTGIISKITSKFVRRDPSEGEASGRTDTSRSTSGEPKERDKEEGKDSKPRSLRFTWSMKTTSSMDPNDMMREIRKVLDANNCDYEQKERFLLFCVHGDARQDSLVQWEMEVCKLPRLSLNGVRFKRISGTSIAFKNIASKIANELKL
# Sequence of Death-associated protein kinase 1 (Homo sapiens) (P53355 whole entry, looked up): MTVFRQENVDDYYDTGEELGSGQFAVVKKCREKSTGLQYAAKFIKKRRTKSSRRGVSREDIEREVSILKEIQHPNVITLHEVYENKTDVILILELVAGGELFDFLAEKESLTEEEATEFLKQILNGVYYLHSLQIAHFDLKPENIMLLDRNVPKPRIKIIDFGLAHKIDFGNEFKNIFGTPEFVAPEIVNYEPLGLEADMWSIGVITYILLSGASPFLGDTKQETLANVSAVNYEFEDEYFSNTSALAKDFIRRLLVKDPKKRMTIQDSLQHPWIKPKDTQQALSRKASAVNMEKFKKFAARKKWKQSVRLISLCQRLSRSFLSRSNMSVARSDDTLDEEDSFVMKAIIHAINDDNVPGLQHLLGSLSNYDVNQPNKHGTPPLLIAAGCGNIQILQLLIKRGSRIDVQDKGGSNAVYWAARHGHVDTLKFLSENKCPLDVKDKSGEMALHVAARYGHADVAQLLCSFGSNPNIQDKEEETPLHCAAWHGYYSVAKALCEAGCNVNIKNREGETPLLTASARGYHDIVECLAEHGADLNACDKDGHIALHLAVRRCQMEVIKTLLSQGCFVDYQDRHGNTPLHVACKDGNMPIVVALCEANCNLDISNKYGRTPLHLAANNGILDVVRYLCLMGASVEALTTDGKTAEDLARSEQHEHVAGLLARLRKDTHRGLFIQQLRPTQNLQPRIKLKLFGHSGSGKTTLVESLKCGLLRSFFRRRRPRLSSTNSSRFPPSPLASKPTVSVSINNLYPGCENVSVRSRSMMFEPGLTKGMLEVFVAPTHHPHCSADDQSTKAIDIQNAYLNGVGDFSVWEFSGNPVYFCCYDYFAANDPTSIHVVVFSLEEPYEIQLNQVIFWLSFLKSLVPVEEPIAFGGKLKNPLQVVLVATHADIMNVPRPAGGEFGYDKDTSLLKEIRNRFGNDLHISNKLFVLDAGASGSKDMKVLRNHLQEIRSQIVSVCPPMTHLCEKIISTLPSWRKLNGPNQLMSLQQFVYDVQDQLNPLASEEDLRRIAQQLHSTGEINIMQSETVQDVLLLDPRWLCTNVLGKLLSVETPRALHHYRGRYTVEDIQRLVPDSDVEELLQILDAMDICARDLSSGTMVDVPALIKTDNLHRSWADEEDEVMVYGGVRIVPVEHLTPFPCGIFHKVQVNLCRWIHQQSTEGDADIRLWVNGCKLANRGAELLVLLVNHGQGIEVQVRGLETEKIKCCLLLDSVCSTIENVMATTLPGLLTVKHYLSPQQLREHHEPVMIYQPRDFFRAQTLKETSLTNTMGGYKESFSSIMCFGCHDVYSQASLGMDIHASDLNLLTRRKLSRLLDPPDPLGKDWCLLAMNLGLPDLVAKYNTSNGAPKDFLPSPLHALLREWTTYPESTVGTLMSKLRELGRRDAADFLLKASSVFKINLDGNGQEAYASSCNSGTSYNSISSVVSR
# Sequence of MAP kinase-activated protein kinase 2 (Homo sapiens) (P49137 whole entry, looked up): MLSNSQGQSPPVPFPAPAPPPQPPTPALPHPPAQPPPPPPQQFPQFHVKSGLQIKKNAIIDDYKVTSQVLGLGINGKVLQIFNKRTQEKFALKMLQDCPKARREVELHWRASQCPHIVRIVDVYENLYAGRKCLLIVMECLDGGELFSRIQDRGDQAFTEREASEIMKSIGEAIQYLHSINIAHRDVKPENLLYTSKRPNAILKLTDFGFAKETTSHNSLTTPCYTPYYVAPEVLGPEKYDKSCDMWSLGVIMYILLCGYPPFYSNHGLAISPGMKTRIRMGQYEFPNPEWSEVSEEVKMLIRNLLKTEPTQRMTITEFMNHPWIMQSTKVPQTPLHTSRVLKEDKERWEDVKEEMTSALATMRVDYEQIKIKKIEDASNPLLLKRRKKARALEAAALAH
# Sequence of Calcium/calmodulin-dependent protein kinase type II subunit delta (Homo sapiens) (Q13557 whole entry): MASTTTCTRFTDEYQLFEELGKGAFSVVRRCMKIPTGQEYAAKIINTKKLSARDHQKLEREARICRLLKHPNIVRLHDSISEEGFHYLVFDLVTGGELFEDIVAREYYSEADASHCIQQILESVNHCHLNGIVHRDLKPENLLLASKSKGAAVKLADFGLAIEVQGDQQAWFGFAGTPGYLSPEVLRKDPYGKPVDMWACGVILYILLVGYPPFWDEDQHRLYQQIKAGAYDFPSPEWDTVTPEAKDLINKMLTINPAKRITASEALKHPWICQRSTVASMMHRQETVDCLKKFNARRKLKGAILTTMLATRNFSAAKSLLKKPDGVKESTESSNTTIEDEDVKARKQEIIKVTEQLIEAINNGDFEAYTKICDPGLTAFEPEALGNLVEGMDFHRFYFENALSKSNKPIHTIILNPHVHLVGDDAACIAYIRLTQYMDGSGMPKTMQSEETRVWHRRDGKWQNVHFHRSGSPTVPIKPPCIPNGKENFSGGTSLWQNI
# Sequence of Serine/threonine-protein kinase Chk2 (Homo sapiens) (O96017 whole entry): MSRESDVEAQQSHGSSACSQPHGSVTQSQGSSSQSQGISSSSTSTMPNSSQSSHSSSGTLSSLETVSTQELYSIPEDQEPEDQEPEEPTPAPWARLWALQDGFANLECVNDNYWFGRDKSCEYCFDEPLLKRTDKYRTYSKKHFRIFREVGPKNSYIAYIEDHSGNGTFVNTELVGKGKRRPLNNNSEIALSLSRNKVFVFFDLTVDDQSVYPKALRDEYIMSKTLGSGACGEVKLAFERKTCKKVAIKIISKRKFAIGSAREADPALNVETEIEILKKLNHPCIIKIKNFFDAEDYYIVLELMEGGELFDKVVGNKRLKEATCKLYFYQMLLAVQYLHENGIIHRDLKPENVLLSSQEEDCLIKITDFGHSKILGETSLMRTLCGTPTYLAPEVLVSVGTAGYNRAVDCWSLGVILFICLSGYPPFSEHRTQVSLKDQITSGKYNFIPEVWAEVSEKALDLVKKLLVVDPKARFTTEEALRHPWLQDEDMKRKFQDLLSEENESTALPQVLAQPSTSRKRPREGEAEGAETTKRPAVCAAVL
SMILES,inhibition [1],inhibition [2],inhibition [3],inhibition [4],inhibition [5],inhibition [6],inhibition [7],inhibition [8],inhibition [9],inhibition [10],inhibition [11],inhibition [12],inhibition [13],inhibition [14],inhibition [15],inhibition [16],inhibition [17],inhibition [18],inhibition [19],inhibition [20]
COc1cc2ncn(-c3cc(OCc4cccs4)c(C(N)=O)s3)c2cc1OC,1.67%,0.52%,2.97%,-3.4%,-4.06%,1.35%,3.75%,2.01%,5.81%,0.06%,-2.56%,-9.99%,-0.46%,0.78%,1.78%,1.75%,2.97%,2.63%,15.8%,3.86%
COc1cc(C)c(N(C)C(=O)CN(C)C)cc1Nc1nc(Nc2cccc(F)c2C(N)=O)c2cc[nH]c2n1,4.38%,3.09%,3.38%,1.4%,4.78%,-4.87%,-0.94%,2.55%,8.44%,0.19%,1.79%,-2.4%,-3.85%,-0.22%,0.04%,1.56%,0.17%,0.72%,1.97%,3.34%
O=C(NCC1CC1)c1ccc(-c2cccc(C(=O)NC3CC3)c2)cc1,2.74%,2.24%,3.64%,0.89%,2%,-3.93%,2.12%,0.96%,0.33%,2.26%,3.86%,1.31%,-0.41%,0.95%,1.17%,2%,3.94%,2.23%,1.62%,4.12%
Fc1ccc(-c2ncn(C3CCNCC3)c2-c2ccnc(Oc3ccc(Oc4ccccc4)cc3)n2)cc1,9.16%,3.93%,10.3%,-1.5%,4.41%,10.6%,16.4%,8.69%,13.4%,12.4%,13.2%,-0.37%,2.31%,5.15%,7.84%,37.5%,46.2%,2.1%,4.13%,2.76%
COc1cc(Nc2ncc(-c3ccccc3)o2)cc(OC)c1OC,-0.38%,-2.56%,5.55%,-4.13%,0.09%,1.58%,5.64%,-3.16%,1.28%,1.78%,1.28%,-1.54%,1.6%,-1.14%,-0.59%,-1.98%,-2.22%,2.34%,15.6%,2.51%
Fc1ccc(-c2c(-c3ccncc3)nc3n2CCS3)cc1,0.88%,1.78%,2.01%,1.18%,-0.25%,0.42%,2.88%,1.49%,0.52%,-0.64%,-1.77%,-5.23%,-4.37%,0.4%,0.36%,1.43%,1.3%,2.07%,3.24%,1.44%
FC(F)(F)c1cccc(Nc2nccc(-c3cnn4nc(-c5ccccc5)ccc34)n2)c1,-0.96%,0.96%,-1.12%,1.79%,-1.25%,3.93%,1.39%,0.57%,1.27%,3.36%,1.95%,-0.23%,2.76%,1.22%,-0.44%,3.72%,2.87%,2.35%,2.53%,3.77%
COc1cc2ncn(-c3cc(OCc4ccccc4C(F)(F)F)c(C(C)=O)s3)c2cc1OC,0.39%,0.61%,1.91%,-0.3%,-1.74%,2.09%,4.57%,1.3%,1.9%,4.16%,1.98%,-1.1%,1.3%,1.03%,0.77%,3.07%,2.6%,4.34%,2.61%,0.67%
Nc1nccc(-c2c(-c3ccc(F)cc3)ncn2C2CCC(O)CC2)n1 (stereo not given),-3.25%,-1.92%,1.53%,9.35%,-0.1%,-3.08%,0.13%,-1.95%,-1.72%,-1.1%,-0.38%,-1.66%,5.59%,-1.26%,-1.57%,30%,36.4%,-0.13%,0.51%,-1.63%
CN(C)CCOc1ccc(-c2cc(-c3ccc4c(c3)CCC4=NO)c(-c3ccncc3)o2)cc1,0.22%,-0.38%,2.18%,-0.94%,1.99%,-2.19%,-2.8%,-1.13%,-1.56%,-1.01%,-1.18%,-2.52%,-1.37%,-1.35%,-1.61%,-1.27%,-1.84%,-2.08%,1.81%,-5.74%
COc1cc(Nc2ncc3c(C)nc(-c4cccc(Oc5ccccc5)c4)n3n2)cc(OC)c1OC,4.08%,3.36%,3.83%,1.65%,4.26%,3.9%,10.2%,7.97%,11.6%,8.86%,11.9%,0.71%,0.09%,3.12%,3.35%,8.12%,7.79%,1.87%,6.76%,3.73%
Cc1ccc(C(=O)NC(C)C)cc1-c1ccc(C(=O)NCC2CC2)cc1,-3.85%,-3.04%,-1.11%,-0.94%,-2.57%,-1.72%,-3.38%,-3.25%,-2.4%,-2.08%,-2.3%,-3.07%,-1.07%,-1.44%,-1.8%,0.42%,9.15%,0.27%,0.65%,0.19%
COc1ccc2cc(-c3c(-c4ccncc4)nc(-c4ccc(S(C)(=O)=O)cc4C)n3C)ccc2c1,3.89%,3.49%,3.21%,0.37%,0.96%,-2.73%,-3.07%,-2.23%,-0.36%,-2.52%,-3.68%,0.26%,-1.72%,-0.32%,-1.32%,-1.15%,1.63%,3.38%,4.84%,1.58%
NS(=O)(=O)c1ccc(N/N=C2\C(=O)Nc3ccc(-c4cnco4)cc32)cc1,4.17%,2.48%,16.3%,-0.57%,-0.99%,-0.45%,6.95%,0.92%,5.7%,-1.79%,-3.71%,-5.27%,-2.47%,-0.59%,0.18%,-0.18%,-0.48%,2.3%,15.6%,2.61%
O=C(Nc1ccc(Oc2ccc3[nH]c(NC(=O)c4ccccc4)nc3c2)cc1)Nc1cc(C(F)(F)F)ccc1F,2.85%,2.01%,4.57%,-0.56%,-0.86%,4.82%,5.63%,1.47%,3.89%,4.99%,5.19%,-1.34%,-0.03%,1.97%,1.81%,4.88%,16.7%,2.51%,5.14%,3.79%
CCN(CC)Cc1ccc(Nc2nccc(-c3cnn4ncccc34)n2)cc1,4.21%,3.84%,14.3%,-0.37%,0.34%,1.29%,11.6%,2.5%,7.56%,2.68%,1.28%,-4.15%,1.64%,0.69%,2.01%,2.61%,3.32%,4.03%,20.9%,4.34%
O=C1NC(=O)C(c2cccc(Cl)c2)=C1Nc1ccc(Cl)c(C(=O)O)c1,2.06%,1.45%,4.49%,-0.36%,-0.93%,0.81%,2.22%,2.39%,3.13%,3.48%,3.41%,0.79%,-4.18%,1.73%,1.21%,2.96%,3.57%,2.35%,3.49%,3.32%
Cc1ccc(NC(=O)c2ccoc2)cc1-c1ccc(C(=O)NCC2CC2)cc1,-3.72%,1.18%,-0.48%,-0.8%,-1.43%,2%,1.01%,1.96%,1.43%,3.89%,4.7%,-0.46%,-0.45%,0.09%,-0.32%,20%,30.9%,0.5%,1.39%,1.61%
c1ccc(Oc2ccc(Nc3ncc(-c4ccccc4)o3)cc2)cc1,0.18%,0.76%,0.58%,0.49%,1.32%,0.67%,1.6%,0.58%,1.05%,0.04%,0.04%,0.28%,-1.82%,0.81%,0.09%,1.72%,1.73%,1.66%,0.44%,-0.01%
NC(=O)c1cc(-c2ccc(F)cc2)cc(-c2ccncc2)c1N,3.68%,1.36%,3.98%,0.77%,0.56%,0.67%,0.41%,3%,3.74%,1.26%,1.25%,-0.12%,-0.85%,2.21%,1.35%,4.03%,5.82%,2.29%,4.17%,3.27%
CN(C)c1ccc2c(c1)/C(=C/Nc1ccc(S(N)(=O)=O)cc1)C(=O)N2,3.56%,2.54%,15%,0.96%,0.42%,8.69%,34.9%,1.42%,10.6%,1.57%,1.27%,1.9%,5.58%,0.97%,1.33%,0.95%,-0.05%,6.96%,36.4%,6.41%
